Screening results as filed in PubChem.
Shown are actives, neighbours in structure and some others; about 2.4% of the full set was active somewhere.
TGFb SMAD3 inh – TGF-b pathway inhibition; HepG2 CAGA-GFP TGF-b/SMAD3 reporter, GFP fluorescence, 18 h; TGF-beta stimulated, 500 pg/mL final; Potency, µM (top dose mostly 46.1 µM), without a hit: at the highest dose activity, negative = inhibition, most hits filed as inhibitors; hit rate 1.2% among 410,000; further: on the % scale 0 is the no-effect control and ±100 the full control effect; nearly all actives have a fitted effect of over 65% in size
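HEPG2 CAGA-GFP, 1000 cells/well; 2 h settle, 37 C; cpd via pin tool; TGF-b 500 pg/mL final; 18 h, 37 C; GFP imaging ex488/em500-530; %Activity normalised to -TGF-b and +DMSO controls; CRC fit, curve class.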
Anesthetic bind – binds horse apoferritin like a general anesthetic. apoferritin/1-aminoanthracene competitive binding, fluorescence. hit rate 0.074% among 350,000. Potency, µM (doses to about 77.5 µM), for inactives: at the top dose activity change, negative = displacement, most hits filed as inhibitors. P02791; further: on the % scale 0 is the no-effect control and ±100 the full control effect; nearly all actives have a fitted effect of over 20% in size
Target sequence (P02791 2-175 limits assumed): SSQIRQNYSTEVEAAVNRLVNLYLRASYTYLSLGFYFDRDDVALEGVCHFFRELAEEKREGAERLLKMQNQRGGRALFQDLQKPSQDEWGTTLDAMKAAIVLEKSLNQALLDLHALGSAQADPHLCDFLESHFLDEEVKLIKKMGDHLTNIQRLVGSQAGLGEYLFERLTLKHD
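Apoferritin-based anesthetic binding model; compound displacement of fluorescent 1-AMA measured as endpoint fluorescence after 10 minutes at room temperature, scaled to free-ligand and complex controls.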
ATXN2 expr inh – inhibitors of ATXN2 expression; HEK-293 ATXN2-luciferase reporter, luminescence, 24 h; Potency, µM (top dose mostly 57 µM), without a hit: top-dose activity change, negative = inhibition, actives largely listed as inhibitors; hit rate 0.72% among 360,000; AID 1745845; further: on the % scale 0 is the no-effect control and ±100 the full control effect; nearly all actives have a fitted effect of over 55% in size
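ATXN2-luciferase reporter cells (luciferase flanked by upstream and downstream ATXN2 gene portions) were treated 24 h at 37 °C with compounds at up to 57 uM. SteadyGlo luminescence gave expression; GF-AFC fluorescence gave viability.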
S2 tox – cell viability loss in ATXN counter-screen. S2 cells (HEK-293 line with an ATXN2-luciferase reporter) viability, CellTiter-Fluor protease fluorescence, 24 h. hit rate 0.49% among 400,000. Potency, µM (doses to about 56.7 µM), usual class: cytotoxic. AID 651635; further: nearly all actives have a fitted effect of over 40% in size
HepG2 viability – HepG2 cytotoxicity, counter-screen for TGF-b inhibitors; HepG2 CAGA-GFP viability, ATP luminescence, 18 h; hit rate 0.76% among 410,000; Potency, µM (series often up to 46.1 µM), for inactives: at the top dose activity change, negative = cytotoxicity, usual class: cytotoxic; AID 588856
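CellTiter-Glo luminescence gave cytotoxicity after 18 hours at 37 degrees C. The cells were HepG2 CAGA-GFP in 1% FBS DMEM, stimulated with 500 pg/mL TGF-beta after compound addition. %Activity was normalised to no-cell wells (complete cell-killing) and DMSO (no toxicity), and curves were fitted and classified.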
* = called active by the depositor; ! = not confirmed by another sample; [ ] = another dose, or the depositor's remark. The call rests on the fitted dose curve; in most records, active means well fitted curve in the direction sought with a large enough effect; inconclusive means small, poorly fitted or top-dose-only effect, or another doubt; inactive means no such curve, though single readings can be large; an effect the other way counts as inactive or inconclusive. Potency means the concentration at half of the fitted maximal effect.

What do the screens show for `C=C1C(=O)[C@@]23[C@H](O)C[C@@H]4C(C)(C)CC[C@H](O)[C@]4(C)[C@@H]2C[C@H](O)[C@@H]1[C@H]3O`?
TGFb SMAD3 inh: 12.6µM*; Anesthetic bind: -4.8%; ATXN2 expr inh: -2.9%; S2 tox: 17.8µM*; HepG2 viability: -77.3%

How did COc1ccc(Cl)cc1NC(=O)c1c(NCc2cccs2)sc2c1CCC(C)C2 (stereo not given) do in these assays?
TGFb SMAD3 inh: inconclusive; Anesthetic bind: -0.8%; ATXN2 expr inh: inconclusive; S2 tox: inconclusive; HepG2 viability: -68.2%

Results for C=CCNc1oc(-c2ccc(-c3ccccc3)cc2)nc1C#N ?
TGFb SMAD3 inh: 10µM*; ATXN2 expr inh: inconclusive; S2 tox: inconclusive; HepG2 viability: -38.8%

Results for CCOc1cc(S(=O)(=O)NCCc2c(C)[nH]c3ccc(C)cc23)ccc1Br ?
TGFb SMAD3 inh: inconclusive; Anesthetic bind: 61.9%; ATXN2 expr inh: inconclusive; S2 tox: inconclusive; HepG2 viability: -105.0%

How did Cc1ccc(N2CC(C(=O)NCCS(=O)(=O)N3CCN(c4ccc(F)cc4)CC3)CC2=O)cc1 (stereo not given) do in these assays?
TGFb SMAD3 inh: 17.2%; Anesthetic bind: 0.9%; ATXN2 expr inh: -6.1%; S2 tox: inactive; HepG2 viability: 1µM*!

Results for COc1ccc(CN2C(=O)CCC2(C)c2nnnn2-c2ccc3c(c2)OCCO3)cc1 (stereo not given) ?
ATXN2 expr inh: 14.2%; S2 tox: inactive

How did c1ccc2c(Nc3nc(-c4ccncc4)nc4ccccc34)cccc2c1 do in these assays?
TGFb SMAD3 inh: -16.5%; Anesthetic bind: -11.1%; ATXN2 expr inh: -23.0%; S2 tox: inactive; HepG2 viability: -63.8%

Results for CCc1ccc(NC(=O)CSC2=Nc3ccccc3C3=NC(CC(=O)NCc4ccc5c(c4)OCO5)C(=O)N23)cc1 (stereo not given) ?
TGFb SMAD3 inh: -33.0%; Anesthetic bind: inconclusive; ATXN2 expr inh: 7.8%; S2 tox: 25.1µM*; HepG2 viability: -29.3%

Results for O=C(CCc1c[nH]c2ccccc12)N1CCC(n2c(C3CCCO3)nc3cc(C(F)(F)F)ccc32)CC1 (stereo not given) ?
S2 tox: inactive

What do the screens show for `COc1ccccc1N1C(=O)C2CC(C)=C(C)CC2C1=O` (stereo not given)?
TGFb SMAD3 inh: -3.0%; Anesthetic bind: inconclusive; ATXN2 expr inh: 0.7%; S2 tox: inactive; HepG2 viability: -7.3%

How did CCc1cc[n+](C2=C([O-])c3ccccc3C(=O)/C2=N\S(=O)(=O)c2cccs2)cc1 do in these assays?
TGFb SMAD3 inh: 2.82µM*; Anesthetic bind: -9.6%; ATXN2 expr inh: inconclusive; S2 tox: inconclusive; HepG2 viability: 3.55µM*

How did NC1=C(Cl)C(=O)c2ccc(S(N)(=O)=O)cc2C1=O do in these assays?
TGFb SMAD3 inh: inconclusive; ATXN2 expr inh: 3.55µM*; S2 tox: 3.55µM*; HepG2 viability: 0.562µM*

How did O=C([C@@H]1CC=C[C@@H]2CCN(C3CC3)C(=O)[C@@H]21)N1CCOCC1 do in these assays?
TGFb SMAD3 inh: 32.3%; HepG2 viability: 2.8%

Results for CSC(=S)NN=C(C)c1cccc(C)n1 ?
TGFb SMAD3 inh: inconclusive; ATXN2 expr inh: inconclusive; S2 tox: inconclusive; HepG2 viability: -62.8%

Results for N#CC(=C1C=CC(=NO)C(Cl)=C1)c1ccccc1 ?
TGFb SMAD3 inh: 11.2µM*; ATXN2 expr inh: 0.0%; S2 tox: inactive; HepG2 viability: -61.9%

How did CCC[N+](C)(C)c1ccc(/C=C/c2ccncc2)cc1 do in these assays?
TGFb SMAD3 inh: 43.7%; HepG2 viability: -33.0%

Results for CCOC(=O)c1ccccc1NC(=O)CSc1ccc(-c2ccccn2)nn1 ?
TGFb SMAD3 inh: 8.1%; Anesthetic bind: -5.7%; ATXN2 expr inh: 3.55µM*; S2 tox: inconclusive; HepG2 viability: -8.2%

What do the screens show for `COc1ccc(-c2cn[nH]c2-c2ccc(OCc3ccccc3)cc2O)cc1`?
TGFb SMAD3 inh: inconclusive; Anesthetic bind: inconclusive; ATXN2 expr inh: 0.0%; S2 tox: inactive; HepG2 viability: -142.1%

How did O=C(Nc1ccncc1)Nc1cccc(Cl)c1 do in these assays?
TGFb SMAD3 inh: -11.9%; Anesthetic bind: -9.2%; ATXN2 expr inh: -19.1%; S2 tox: inactive; HepG2 viability: -24.0%

Results for CCC[C@H](CN[C@@H](CNC)[C@H](C)CC)NCCc1cc(C(F)(F)F)cc(C(F)(F)F)c1 ?
TGFb SMAD3 inh: 15.8µM*; Anesthetic bind: -17.9%; ATXN2 expr inh: inconclusive; HepG2 viability: 22.4µM*

How did CCOC(=O)[C@@](C)(N)Cc1ccc(O)c(O)c1 do in these assays?
ATXN2 expr inh: -26.0%; S2 tox: inconclusive

Results for CC(C)(C)OC(=O)N1CCCC1C(=O)NC1COC2CC(n3cc(F)c(=O)[nH]c3=O)OC12 (stereo not given) ?
TGFb SMAD3 inh: -0.7%; Anesthetic bind: -3.8%; HepG2 viability: -0.7%

Results for CCN1CCc2c(C#N)c(N3CCOCC3)nc(NCc3ccccc3)c2C1 ?
TGFb SMAD3 inh: inconclusive; Anesthetic bind: 120.3%; ATXN2 expr inh: 3.8%; S2 tox: inactive; HepG2 viability: 1.8%

How did CCC[C@@H](CN[C@@H](CNC)[C@H](C)CC)NCC1CCC(C(C)(C)C)CC1 (stereo not given in full) do in these assays?
TGFb SMAD3 inh: inconclusive; Anesthetic bind: -19.1%; ATXN2 expr inh: inconclusive; HepG2 viability: -118.6%

How did CC(=O)Oc1cccc(C)c1 do in these assays?
Anesthetic bind: 5.6%; ATXN2 expr inh: 4.2%; S2 tox: inactive

How did CC(C)(C)CC(=O)OCC(=O)[C@@]1(O)CC[C@H]2[C@@H]3CCC4=CC(=O)C=C[C@]4(C)[C@H]3[C@@H](O)C[C@@]21C do in these assays?
ATXN2 expr inh: -13.6%; S2 tox: inconclusive

How did CCOc1ccc(C(=O)C(CCC(CN(C)C)C(=O)c2ccc(OCC)cc2)CN(C)C)cc1 (stereo not given) do in these assays?
TGFb SMAD3 inh: 5.01µM*; Anesthetic bind: -14.0%; ATXN2 expr inh: 5.62µM*; S2 tox: 3.16µM*; HepG2 viability: 2.82µM*

Results for O=C(CC1C(=O)NCCN1Cc1ccc(F)cc1)NC1CCCCCCC1 (stereo not given) ?
TGFb SMAD3 inh: -26.7%; Anesthetic bind: 15.8µM*; S2 tox: inactive; HepG2 viability: -6.8%

How did N#C/C(C(=O)Nc1ccc(Cl)cc1)=C(/S)Nc1ccccc1 do in these assays?
TGFb SMAD3 inh: 11.2µM*; Anesthetic bind: 2.0%; ATXN2 expr inh: -22.9%; S2 tox: inactive; HepG2 viability: 11.2µM*

Results for Cc1ccccc1C1(CC(=O)N2CCCC(C)C2)CC(=O)N(Cc2cccnc2)C1=O (stereo not given) ?
S2 tox: inactive

Results for CCN1C(=O)[C@@H]2[C@H]3C(=CC[C@@H]2C1=O)C1(OCCCO1)[C@H]1O[C@@H]1[C@H]3O ?
Anesthetic bind: -5.1%[15.3 µM]

What do the screens show for `CCOC(=O)c1ccc(N2C(=O)c3n[nH]c(-c4ccco4)c3C2c2ccc([N+](=O)[O-])cc2)cc1` (stereo not given)?
TGFb SMAD3 inh: inconclusive; Anesthetic bind: -6.2%; ATXN2 expr inh: inconclusive; S2 tox: inconclusive; HepG2 viability: -30.2%

How did CC(=O)N1CCC(C(=O)N2CCN(S(=O)(=O)c3ccc(Cl)s3)CC2)CC1 do in these assays?
TGFb SMAD3 inh: -15.8%; ATXN2 expr inh: -9.6%; S2 tox: inactive; HepG2 viability: 14.1µM*
